Shown are actives, neighbours in structure and some others; about 2.3% of the full set was active somewhere.
Mcl1-Noxa inh: Mcl-1/Noxa interaction inhibition; AID 1022; TR-FRET Mcl-1/Noxa peptide binding, 2 h; Q07820; inhibition, % at 21.7 µM; 220,000 compounds, 1.5% hits;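 active means compounds that cut the protein-peptide binding signal by more than 50% relative to plate controls in a single-dose test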;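 further: His-tagged Mcl-1 with rhodamine Noxa BH3 peptide and terbium anti-His antibody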
Target sequence (Q07820 whole entry, looked up): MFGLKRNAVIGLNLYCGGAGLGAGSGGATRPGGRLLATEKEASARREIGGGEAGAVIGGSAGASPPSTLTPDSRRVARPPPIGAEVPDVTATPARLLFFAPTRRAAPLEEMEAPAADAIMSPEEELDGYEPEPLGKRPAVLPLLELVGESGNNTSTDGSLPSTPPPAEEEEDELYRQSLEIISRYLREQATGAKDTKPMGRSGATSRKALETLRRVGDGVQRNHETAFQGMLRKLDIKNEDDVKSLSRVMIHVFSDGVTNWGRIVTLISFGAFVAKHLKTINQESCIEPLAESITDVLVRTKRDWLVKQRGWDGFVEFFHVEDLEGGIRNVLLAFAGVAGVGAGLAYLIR
GLD-1 RNA inh: GLD-1-TGE RNA interaction inhibition (C. elegans) | Q17339 | purified GLD-1 + fluorescein TGE RNA, fluorescence polarization | inhibition, % at 5.96 µM | 320,000 compounds, 0.44% hits | AID 2280;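 active means percent inhibition above a per-plate cutoff, the plate mean of test compounds plus 3 SD, cut at about 30% in these data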
MCL1 BIM primary: inhibitors of human MCL1 binding to BIM-BH3 peptide; inhibition, % at 10.9 µM; 320,000 compounds, 0.68% hits; AID 2057; GST-MCL1 / FITC-Bim-BH3 fluorescence polarization; Q07820;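 active means inhibition above the mean inhibition of all tested compounds plus 3 SD, set per campaign, cut at about 40% in these data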;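 further: higher means more loss of mP so more displacement of Bim peptide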
BCLXL inh: inhibitors of human Bcl-xL. Q07817. GST-Bcl-xL / FITC-Bim BH3 peptide fluorescence polarization. inhibition, % at 10.9 µM. 320,000 compounds, 0.7% hits. AID 2129;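 active means inhibition above the mean of all tested compounds plus 3 SD, cutoff set per campaign, cut at about 30% in these data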;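 further: inhibitors lower millipolarization by displacing the labeled peptide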
Target sequence (Q07817 whole entry, looked up): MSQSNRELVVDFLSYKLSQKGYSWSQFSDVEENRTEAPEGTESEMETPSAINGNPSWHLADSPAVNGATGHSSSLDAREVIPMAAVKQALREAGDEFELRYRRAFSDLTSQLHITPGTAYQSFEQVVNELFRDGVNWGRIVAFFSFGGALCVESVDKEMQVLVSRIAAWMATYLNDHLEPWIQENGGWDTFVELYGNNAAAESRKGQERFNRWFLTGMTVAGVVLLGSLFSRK
Bim-Mcl-1: human Bim-Mcl-1 interaction inhibition; Q07820; Bead-based flow cytometry, Bim peptide-Mcl-1 binding; inhibition, % at 10 µM; 190,000 compounds, 0.1% hits; in the data active means inhibition above about 40%
Mcl1-Bid inh: Mcl-1/Bid interaction inhibition; TR-FRET Mcl-1/Bid-Dy647 peptide binding, 1536-well; 220,000 compounds, 0.97% hits; inhibition, % at 21.7 µM; Q07820;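 active means compounds that cut the binding signal by more than half at the single screening dose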;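 further: His-tagged Mcl-1 with europium anti-His antibody binding Bid BH3 peptide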
BCLXL inh confirm: counter-screen for MCL1 inhibitors: confirmation of human Bcl-xL inhibitors; shares compounds with MCL1 BIM primary; GST-Bcl-xL / FITC-Bim BH3 peptide FP binding; inhibition, % at 10.9 µM; 1,700 compounds, 54% hits;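 active means inhibition above a cutoff equal to the mean inhibition of all tested compounds plus 3 SD, cut at about 30% in these data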
MCL1 inh confirm: confirmation of human MCL1 and BIM-BH3 interaction inhibitors; shares compounds with MCL1 BIM primary; GST-MCL1 / FITC-Bim-BH3 fluorescence polarization; inhibition, % at 10.9 µM; 1,700 compounds, 61% hits; AID 2168;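 active means inhibition above the average of all tested compounds plus 3 SD, cut at about 40% in these data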
GLD1 RNA confirm: confirmation of C. elegans GLD-1 TGE RNA binding inhibitors. shares compounds with GLD-1 RNA inh. GLD-1/FL-TGE RNA fluorescence polarization, biochemical. inhibition, % at 5.96 µM. 550 compounds, 10% hits. AID 2459;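 active means average inhibition across triplicates above the hit cutoff set in the primary screen, cut at about 32% in these data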
Each line names hits and unclear results; the compound was inactive in the other large screens (follow-up assays come after a bar, where shown).

CC(=O)c1ccc(NC(=O)N2C[C@H]3C[C@@H](C2)c2cccc(=O)n2C3)cc1	none (no result: Mcl1-Noxa inh, Bim-Mcl-1, Mcl1-Bid inh)
C#C[C@]1(O)CC[C@H]2[C@@H]3CCC4=Cc5nc6nc7ccccc7n6cc5C[C@]4(C)[C@H]3CC[C@@]21C	MCL1 BIM primary 59.7, BCLXL inh 51.2 (no result: Mcl1-Noxa inh, Bim-Mcl-1, Mcl1-Bid inh) | BCLXL inh confirm inactive | MCL1 inh confirm inactive
CC(C)C[C@H]1C(=O)N2CCC[C@H]2[C@]2(O)O[C@](NC(=O)[C@@H]3C=C4c5cccc6[nH]cc(c56)C[C@H]4N(C)C3)(C(C)C)C(=O)N12	GLD-1 RNA inh 117.9, MCL1 BIM primary active, BCLXL inh 149.4 (no result: Mcl1-Noxa inh, Bim-Mcl-1, Mcl1-Bid inh) | BCLXL inh confirm 92.5 | MCL1 inh confirm 113.8
Cc1ccc2c(c1)N(C(=O)CCC(=O)N1CCC3(CC1)OCCO3)CCO2	none (no result: Mcl1-Noxa inh, Bim-Mcl-1, Mcl1-Bid inh)
COc1ccc2c(c1O)-c1c(OC)c(OC)cc3c1[C@H](C2)N(C)CC3	none (no result: Mcl1-Noxa inh, Bim-Mcl-1, Mcl1-Bid inh)
CN1C(=O)C(=Cc2cn(CC(=O)N3CCCC3)c3ccccc23)C(=O)N(C)C1=O	none (no result: Mcl1-Noxa inh, Bim-Mcl-1, Mcl1-Bid inh)
CNc1ccc2nc3ccccc3[n+](C)c2c1	MCL1 BIM primary 184.8, BCLXL inh 147.4 (no result: Mcl1-Noxa inh, Bim-Mcl-1, Mcl1-Bid inh) | BCLXL inh confirm 117.6 | MCL1 inh confirm 168.6
CCN1C(=O)NC(=O)/C(=C\c2cn(CC(=O)N3CCCCC3C)c3ccccc23)C1=O (stereo unspecified)	MCL1 BIM primary 80.5, BCLXL inh 104.7 (no result: Mcl1-Noxa inh, Bim-Mcl-1, Mcl1-Bid inh) | BCLXL inh confirm 162.4 | MCL1 inh confirm active
Cc1cc(O)c2c(c1)OC(C)(C)C1=C2CC(C)CC1 (stereo unspecified)	none (no result: Mcl1-Noxa inh, Bim-Mcl-1, Mcl1-Bid inh)
CCCN1CCc2cccc3c2[C@H]1Cc1ccc(O)c(O)c1-3	MCL1 BIM primary 46.1, BCLXL inh 32.2 (no result: Mcl1-Noxa inh, Bim-Mcl-1, Mcl1-Bid inh) | BCLXL inh confirm 54.4 | MCL1 inh confirm 84.7
O=C1NC(=O)N(c2ccc(Cl)cc2)C(=O)/C1=C\c1ccc(Sc2nc3ccccc3[nH]2)o1	Mcl1-Noxa inh 68.5, MCL1 BIM primary 73.9, BCLXL inh 58.5 | BCLXL inh confirm inactive | MCL1 inh confirm 64.5
COc1ccc(OC)c(N=Cc2c(O)[nH]c(=O)[nH]c2=O)c1	none (no result: Mcl1-Noxa inh, Bim-Mcl-1, Mcl1-Bid inh)
C=C[C@@H]1C2=CCOC(=O)C2=CO[C@H]1O[C@@H]1O[C@H](CO)[C@@H](O)[C@H](O)[C@H]1O	none (no result: Mcl1-Noxa inh, Bim-Mcl-1, Mcl1-Bid inh)
OCCNc1c2c(nc3ccccc13)CCCC2	none
N[C@@]1(C(=O)O)CC[C@@H](C(=O)O)C1	none (no result: Mcl1-Noxa inh, Bim-Mcl-1, Mcl1-Bid inh)
C[n+]1c2ccccc2nc2ccc(NCCO)cc21	GLD-1 RNA inh 34.0, MCL1 BIM primary 81.8, BCLXL inh 73.2 (no result: Mcl1-Noxa inh, Bim-Mcl-1, Mcl1-Bid inh) | BCLXL inh confirm 77.9 | MCL1 inh confirm 84.0 | GLD1 RNA confirm inactive
Oc1c(Br)c(Br)c(Br)c(Br)c1Br	MCL1 BIM primary 72.9 (no result: Mcl1-Noxa inh, Bim-Mcl-1, Mcl1-Bid inh) | BCLXL inh confirm inactive | MCL1 inh confirm 54.8
COC(=O)C1=C(c2ccc(F)cc2F)C[C@@H]2CC[C@H]1N2C(=O)NCc1ccc(C(F)(F)F)cc1	none (no result: Mcl1-Noxa inh, Bim-Mcl-1, Mcl1-Bid inh)
CC(C)CN(CC(C)C)c1ccc(C=C2C(=O)NC(=S)NC2=O)cc1[N+](=O)[O-]	MCL1 BIM primary 69.7 | BCLXL inh confirm 41.8 | MCL1 inh confirm 96.6
CCOC(=O)[C@]1(C#N)[C@@H]2C=CC(C(C)=O)=CN2[C@@H](C(N)=O)[C@@H]1c1ccsc1	GLD-1 RNA inh 54.1, MCL1 BIM primary 95.5, BCLXL inh 88.2 | BCLXL inh confirm 108.2 | MCL1 inh confirm 145.2
CCOP(=O)(OCC)C(O)c1cccnc1 (stereo unspecified)	none (no result: Bim-Mcl-1)
O=C1C=C2C=C[C@@H]3CC2(O1)[C@H]1CCCCN31	MCL1 BIM primary 125.3 (no result: Mcl1-Noxa inh, Bim-Mcl-1, Mcl1-Bid inh) | BCLXL inh confirm inactive | MCL1 inh confirm inactive
COc1ccc(N/N=C/c2c(O)n(-c3ccc(C)c(C)c3)c(=O)[nH]c2=O)cc1	MCL1 BIM primary 53.6, BCLXL inh 50.8 | BCLXL inh confirm inactive | MCL1 inh confirm inactive
NC(N)=Nc1ccc2[nH]c3c(c2c1)C[C@@]1(O)[C@H]2Cc4ccc(O)c5c4[C@@]1(CCN2CC1CC1)C3O5 (stereo partly specified)	none (no result: Mcl1-Noxa inh, MCL1 BIM primary, BCLXL inh, Bim-Mcl-1, Mcl1-Bid inh)

Source: PubChem (several laboratories)
